Data published in the antibiotic and cytotoxicity screens of Wong et al. (2023).
About 1,500 (3.8%) of roughly 39,000 compounds were called active. What follows is part of a selection rich in actives, with near analogues and random picks from the rest.

Each compound was assayed on HSkMC (human skeletal muscle cells) (assay: cytotoxicity call (relative viability < 0.9)). Conditions: 10 µM.

| SMILES | cytotoxicity call |
| --- | --- |
| CCCNC(=O)c1cc2c(c(-c3cccc(-c4cc5ccccc5o4)c3)n1)[C@@H](CCO)N(C(=O)NC(C)C)C2 | inactive |
| O=C(O)/C=C/C(=O)O | inactive |
| COc1ccc(S(=O)(=O)Nc2ccc3c(c2)C(=O)N([C@H](C)CO)C[C@H](C)[C@H](CN(C)Cc2ccc(Cl)c(Cl)c2)OCCCC[C@H](C)O3)cc1 | active |
| C[C@H](CO)N1C[C@H](C)[C@H](CN(C)S(C)(=O)=O)Oc2ccc(NC(=O)Nc3ccc(F)cc3)cc2CC1=O | inactive |
| C[C@@H]1CN([C@H](C)CO)C(=O)c2cc(C3=CCCC3)cnc2O[C@@H]1CN(C)C(=O)c1ccc2c(c1)OCO2 | inactive |
| C[C@@H]1CN([C@@H](C)CO)C(=O)c2cc(NC(=O)Nc3cccc4ccccc34)ccc2O[C@@H]1CN(C)C(=O)Nc1ccc(F)cc1 | inactive |
| C[C@@H]1CN([C@@H](C)CO)S(=O)(=O)c2ccc(-c3cncnc3)cc2O[C@H]1CN(C)C(=O)Cc1ccncc1 | inactive |
| CC(C)(O)C#Cc1ccc([C@H]2[C@H](CO)N3CCCCN(S(C)(=O)=O)C[C@@H]23)cc1 | inactive |
| C[C@@H]1CN([C@H](C)CO)C(=O)c2cc(NC(=O)Nc3ccc(C(F)(F)F)cc3)ccc2O[C@@H]1CN(C)Cc1ccc(C(=O)Nc2ccccc2N)cc1 | inactive |
| O=C(NCC1CC1)c1cc2c(c(-c3cccc(-c4ccccc4F)c3)n1)[C@@H](CCO)N(C(=O)CC1CC1)C2 | inactive |
| C[C@H]1CC=CC[C@H](c2ccc3c(c2)OCO3)NC(=O)[C@@H](Cc2ccccc2)N(C)C(=O)c2ccccc2O1 | active |
| COc1ccc([Si](C)(C)[C@H]2[C@H](CCn3cc(CCO)nn3)O[C@@]3(C(=O)N(Cc4cccc(N5C(=O)c6cccc7cccc5c67)c4)c4ccccc43)[C@@H]2C)cc1 | inactive |
| C[C@@H]1CCCCO[C@@H](CN(C)C(=O)Nc2ccc3c(c2)OCO3)[C@H](C)CN([C@H](C)CO)C(=O)c2cc(NC(=O)NC3CCCCC3)ccc2O1 | inactive |
| CC(C)NC(=O)[C@@H](N)c1ccccc1 | inactive |
| CC1(C)C(=O)C=CC2(C)C1C=CC1(C)C2CCC2(C)C(c3ccoc3)OC(=O)C3OC312 (stereo not given) | active |
| COc1ccc(NC(=O)N(C)C[C@@H]2Oc3ncc(C#CCN(C)C)cc3C(=O)N([C@@H](C)CO)C[C@H]2C)cc1 | inactive |
| COc1ccc(NC(=O)Nc2ccc3c(c2)C(=O)N([C@H](C)CO)C[C@@H](C)[C@H](CN(C)C(=O)Nc2c(C)noc2C)OCCCC[C@@H](C)O3)cc1 | inactive |
| C[C@H](CO)N1C[C@H](C)[C@H](CN(C)Cc2cccc(C(F)(F)F)c2)Oc2ncc(-c3cccc(C(F)(F)F)c3)cc2C1=O | active |
| C[C@@H]1CN([C@H](C)CO)C(=O)c2cc(NS(=O)(=O)c3ccc(Cl)cc3)ccc2O[C@H]1CN(C)Cc1ccc(Cl)c(Cl)c1 | inactive |
| O=C(C[C@@H]1CC[C@H]2[C@@H](COC[C@@H](O)CN2S(=O)(=O)c2ccc(Oc3ccccc3)cc2)O1)NCCN1CCCCC1 | inactive |
| O=C(O)CCC(=O)O | inactive |
| C[C@@H]1CCCCO[C@H](CN(C)CC2CCCCC2)[C@H](C)CN([C@H](C)CO)C(=O)c2cc(NC(=O)CCC(F)(F)F)ccc2O1 | inactive |
| C[C@@H]1CN([C@H](C)CO)C(=O)c2cc(NC(=O)Nc3ccc(C(F)(F)F)cc3)ccc2O[C@@H](C)CCCCO[C@H]1CN(C)C(=O)c1ccccc1 | active |

| SMILES | cytotoxicity call |
| --- | --- |
| C[C@H]1CN([C@@H](C)CO)C(=O)c2cc(NC(=O)Nc3ccc(C(F)(F)F)cc3)ccc2O[C@H]1CN(C)Cc1ccc(Cl)c(Cl)c1 | active |
| C[C@@H]1CN([C@@H](C)CO)C(=O)Cc2cc(NC(=O)CCCCCC(=O)Nc3ccccc3N)ccc2O[C@H]1CN(C)Cc1ccc(C(F)(F)F)cc1 | inactive |
| C[C@H](CO)N1C[C@H](C)[C@@H](CN(C)C(=O)Nc2ccc(C(F)(F)F)cc2)Oc2ccc(NC(=O)Nc3ccc(C(F)(F)F)cc3)cc2CC1=O | inactive |
| Clc1ccc(COC(Cn2ccnc2)c2ccc(Cl)cc2Cl)cc1.O=[N+]([O-])O (stereo not given) | inactive |
| CCn1nc(C)c([C@@H](C)N)c1C | inactive |
| C[C@@H]1CN([C@@H](C)CO)C(=O)c2cc(NS(=O)(=O)c3ccc(F)cc3)ccc2O[C@@H]1CN(C)Cc1ccc(-c2ccccc2)cc1 | active |
| CN1C(=O)c2cc(NS(=O)(=O)c3ccc(F)cc3)ccc2OC[C@@H]2O[C@H](CC(=O)NCC(F)(F)F)CC[C@H]21 | inactive |
| C[C@@H]1O[C@@H](O[C@H]2[C@H](O)[C@@H](O)[C@H](OC(=O)[C@]34CCC(C)(C)C[C@H]3C3=CC[C@H]5[C@@]6(C)CC[C@H](O[C@@H]7O[C@H](C(=O)O)[C@@H](O)[C@H](O)[C@H]7O)C(C)(C)[C@@H]6CC[C@@]5(C)[C@]3(C)CC4)O[C@@H]2CO)[C@H](O)[C@H](O)[C@H]1O | inactive |
| CN(C)C(=O)c1ccc(-c2cccc(-c3nc(C(=O)NCc4ccccc4)cc4c3[C@H](CCO)N([S@@](=O)C(C)(C)C)C4)c2)cc1 | inactive |
| Cn1cnc(CCNC(=O)C[C@@H]2CC[C@@H]3[C@H](COC[C@@H](O)CN3C(=O)C3CC3)O2)c1 | inactive |
| C=CC[C@@H](CC(=O)N[C@@H](CO)Cc1ccccc1)C(=O)N[C@@H](C)COC(=O)[C@@H](CC=C)CC(=O)OC(C)(C)C | inactive |
| O=c1[nH]cc(F)c(=O)[nH]1 | inactive |
| C[C@@H]1CCCCO[C@H](CN(C)Cc2ccccc2)[C@@H](C)CN([C@@H](C)CO)C(=O)c2cc(NC(=O)NC3CCCCC3)ccc2O1 | inactive |
| COC1C=COC2(C)Oc3c(C)c(O)c4c(O)c(c(C=NN5CCN(C)CC5)c(O)c4c3C2=O)NC(=O)C(C)=CC=CC(C)C(O)C(C)C(O)C(C)C(OC(C)=O)C1C (stereo not given) | inactive |
| C=CC[C@@H](CC(=O)N(CCO)Cc1ccccc1)C(=O)N[C@@H](COC(=O)[C@@H](CC=C)Cc1ccc(F)cc1)Cc1c[nH]c2ccccc12 | active |
| O=C1O[C@@H](c2ccccc2)[C@@H](c2ccccc2)N2[C@@H](c3ccc(OCCO)cc3)[C@]3(C(=O)Nc4ccc(C#CC5(O)CCCCCC5)cc43)[C@@H](C(=O)Nc3nc4ccccc4s3)[C@H]12 | inactive |
| C[C@@H]1CCCCO[C@H](CN(C)C(=O)NC2CCCCC2)[C@H](C)CN([C@H](C)CO)C(=O)c2cc(NC(=O)NC3CCCCC3)ccc2O1 | inactive |
| CCn1nnc2c1CCN(S(=O)(=O)c1cn(C)cn1)[C@@H]2COC | inactive |
| C[C@@H]1CN([C@H](C)CO)C(=O)Cc2cc(NC(=O)Cc3cn(C)c4ccccc34)ccc2O[C@@H]1CN(C)Cc1ccc(Cl)c(Cl)c1 | inactive |
| CN1CCC(Nc2nc(Nc3ccc(Oc4ccccc4)cc3)c3c(O)ncc(Br)c3n2)CC1 | active |
| C[C@H]1CN([C@@H](C)CO)C(=O)c2cccc(NC(=O)NC3CCCCC3)c2O[C@@H]1CN(C)Cc1ccc(-c2ccccc2)cc1 | inactive |
| C[C@H](CO)N1C[C@H](C)[C@H](CN(C)Cc2ccccc2C(F)(F)F)OCc2ccccc2-c2ccccc2C1=O | active |
